From PubChem BioAssay (EPA / NIEHS)
Calls of active or inactive are those of the source. How the source made its calls: active means hit-call score of the fitted dose curve at least 0.9, where 1 is the maximum; inactive means score below 0.9.

Assays:
[1] = APR_HepG2_NuclearSize_72hr: Apredica 72-hour HepG2 Assay for Nuclear Size (AID 2282925); details: high-content imaging, actives raise or lower the signal
Summary of the method: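 HepG2 cells dosed 72 h at 0.39–200 uM (10 concentrations, duplicate) in 0.5% v/v DMSO final. Fixed, Hoechst 33342-stained nuclei imaged; nuclear diameter measured by automated image analysis. Bidirectional fit versus DMSO.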

[2] = ATG_CRE_CIS: Attagene CIS-FACTORIAL HepG2 Assay for human cAMP Responsive Element (CRE) binding protein 3 (AID 2282926); details: HepG2 CRE cis-reporter, Attagene multiplexed mRNA; actives raise or lower the signal
Summary of the method: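 HepG2 cells transiently transfected with cis-element-driven multiple reporter transcription units; CRE reporter mRNA measured 24 h after dosing by RT-PCR, 6-FAM labelling, HpaI digestion and capillary electrophoresis. Bidirectional fit versus DMSO baseline.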

[3] = target: CCAAT/enhancer-binding protein beta (Homo sapiens) (UniProt P17676); assay: ATG_C_EBP_CIS: Attagene CIS-FACTORIAL HepG2 Assay for human CCAAT/Enhancer Binding Protein (C/EBP) beta (AID 2282927); details: HepG2 Attagene cis-factorial transcription factor reporter; actives raise or lower the signal
Summary of the method: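 HepG2 transiently transfected with multiplexed reporter units under cis-regulatory promoters reporting endogenous C/EBPb activity. After 24 h exposure, reporter mRNA assayed by RT-PCR, fluorescent labelling, HpaI digestion and capillary electrophoresis; bidirectional fitting versus DMSO.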

[4] = ATG_CMV_CIS: Attagene CIS-FACTORIAL HepG2 Assay for human CMV (Internal Marker) (AID 2282928); details: HepG2 CMV promoter reporter, transcription factor profiling; actives raise or lower the signal;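 further: endpoint acts as a background internal control marker rather than a target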
Summary of the method: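 Cell system: HepG2, transiently transfected multiple reporter units under cis promoters. Exposure: 24 h. Detection: RT-PCR, FAM labeling, HpaI digestion, capillary electrophoresis. Analysis: bidirectional, DMSO baseline.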

[5] = ATG_DR4_LXR_CIS: Attagene CIS-FACTORIAL HepG2 Assay for human Liver X Receptor (LXR), DR4 submotif (AID 2282929); details: HepG2 Attagene DR4 cis-reporter, mRNA transcription; actives raise or lower the signal
Summary of the method: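 Readout: reporter transcript fluorescence after RT-PCR and capillary electrophoresis, fitted bidirectionally against DMSO controls. Human HepG2 liver cells carried transiently transfected multiplexed reporter constructs; endogenous transcription factor activity measured 24 h post-dosing.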

[6] = target: Aryl hydrocarbon receptor (Homo sapiens) (UniProt P35869); assay: ATG_Ahr_CIS: Attagene CIS-FACTORIAL HepG2 Assay for human Aryl Hydrocarbon Receptor (Ahr) (AID 2282930); details: HepG2 AhR cis-factorial reporter transcription; actives raise or lower the signal
Summary of the method: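 HepG2 cells transiently transfected with cis-element-driven multiplexed reporter units; endogenous AhR activity read as reporter mRNA 24 h after dosing, via RT-PCR, 6-FAM labelling, HpaI digestion and capillary electrophoresis. Bidirectional fit relative to DMSO.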

[7] = ATG_AP_1_CIS: Attagene CIS-FACTORIAL HepG2 Assay for human Activator Protein 1 (AP-1) (AID 2282931); details: HepG2 Attagene cis-factorial AP-1 reporter mRNA; actives raise or lower the signal
Summary of the method: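 Reporter transcripts were measured 24 h after dosing by RT-PCR and capillary electrophoresis of fluorescent fragments. Cells: HepG2 carrying transfected cis-regulated reporter constructs reading endogenous factor activity. Gain or loss fitted against DMSO.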

[8] = ATG_AP_2_CIS: Attagene CIS-FACTORIAL HepG2 Assay for human Activator Protein 2 (AP-2) (AID 2282932); details: HepG2 AP-2 cis-reporter, Attagene transcription factor profiling; actives raise or lower the signal
Summary of the method: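 Multiplexed mRNA reporter assay in HepG2: cis-regulated units report endogenous factor activity after 24 h treatment. Fluorescence from capillary electrophoresis of RT-PCR products gives the signal, with DMSO as baseline.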

[9] = ATG_BRE_CIS: Attagene CIS-FACTORIAL HepG2 Assay for human Bone Morphogenetic Protein (BMP) Response Element (BRE) (AID 2282933); details: HepG2 BMP response element reporter, Attagene transcription factor profiling; actives raise or lower the signal
Summary of the method: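 After a 24 h chemical treatment, transiently transfected HepG2 cells were lysed for RNA; reporter transcripts were quantified by fluorescent RT-PCR and capillary electrophoresis, normalised to DMSO.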

[10] = target: Retinoic acid receptor alpha (Homo sapiens) (UniProt P10276); assay: ATG_DR5_RAR_CIS: Attagene CIS-FACTORIAL HepG2 Assay for human Retinoic Acid Receptor Alpha (RARE), DR5 submotif (AID 2282934); details: HepG2 Attagene cis-factorial RARE DR5 reporter, mRNA; actives raise or lower the signal;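 on AC50: reporter responds to endogenous RAR alpha beta and gamma in HepG2 not RARA alone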
Summary of the method: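 HepG2 cells transiently transfected with multiplexed reporter units; DR5 cis-element drives reporter through endogenous transcription factors. After 24 h dosing, reporter mRNA quantified by RT-PCR, fluorescent labeling, HpaI digestion and capillary electrophoresis; bidirectional fitting versus DMSO.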

[11] = target: Transcription factor E2F1 (Homo sapiens) (UniProt Q01094); assay: ATG_E2F_CIS: Attagene CIS-FACTORIAL HepG2 Assay for human E2F Transcription Factor 1 (AID 2282935); details: HepG2 Attagene cis-reporter, E2F reporter RNA transcripts; actives raise or lower the signal
Summary of the method: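 Measures reporter transcript levels via RT-PCR with capillary electrophoresis detection in HepG2 cells harboring cis-regulated reporter units; 24 h post-dose; bidirectional curve fitting with DMSO as baseline.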

[12] = ATG_E_Box_CIS: Attagene CIS-FACTORIAL HepG2 Assay for human Enhancer Box (E-box) (AID 2282936); details: HepG2 E-box cis-reporter transcription, actives raise or lower the signal
Summary of the method: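 First, HepG2 cells receive multiple cis-regulated reporter constructs by transient transfection. Next, chemicals are applied for 24 h. Finally, reporter mRNA is quantified via RT-PCR and capillary electrophoresis, with DMSO as baseline.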

[13] = ATG_M_61_CIS: Attagene CIS-FACTORIAL HepG2 Assay for M61 Transcription Factor (Internal Marker) (AID 2282937); details: HepG2 Attagene CIS-FACTORIAL M61 internal marker reporter; actives raise or lower the signal
Summary of the method: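 Readout: fluorescent reporter mRNA fragments resolved by capillary electrophoresis after RT-PCR. Transiently transfected human HepG2 cells carried MRTU constructs reporting endogenous TF activity; 24 h chemical exposure; gain or loss of signal fitted relative to DMSO.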

[14] = ATG_EGR_CIS: Attagene CIS-FACTORIAL HepG2 Assay for human Early Growth Response 1 (EGR1) (AID 2282938); details: HepG2 Attagene CIS-FACTORIAL EGR reporter mRNA; actives raise or lower the signal
Summary of the method: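 Read-out: fluorescent reporter-mRNA fragments resolved by capillary electrophoresis after RT-PCR, 24 h post-dose in transiently transfected HepG2. Endogenous transcription-factor activity reported via cis-element-regulated reporter units; gain or loss fitted relative to DMSO.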

[15] = ATG_M_19_CIS: Attagene CIS-FACTORIAL HepG2 Assay for M19 Transcription Factor (Internal Marker) (AID 2282939); details: HepG2 Attagene CIS-FACTORIAL M19 internal marker reporter; actives raise or lower the signal
Summary of the method: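 In this multiplexed cell assay, transiently transfected HepG2 reporter units report endogenous transcription-factor activity; after 24 hours of treatment, labelled reporter cDNA fragments are quantified by capillary electrophoresis and fitted bidirectionally against DMSO.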

[16] = ATG_ERE_CIS: Attagene CIS-FACTORIAL HepG2 Assay for Estrogen Response Element (ERE) (AID 2282940); details: HepG2 ERE cis-reporter, Attagene RNA transcript; actives raise or lower the signal
Summary of the method: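 Measuring endogenous transcription factor output, the assay doses transfected HepG2 cells for 24 hours and quantifies reporter transcripts by fluorescent RT-PCR and capillary electrophoresis, with DMSO as baseline.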

[17] = ATG_Ets_CIS: Attagene CIS-FACTORIAL HepG2 Assay for human Erythroblast Transformation Specific (ETS) (AID 2282941); details: HepG2 ETS cis-reporter transcription, actives raise or lower the signal
Summary of the method: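 After transient cis-reporter transfection, HepG2 cells receive test chemical for 24 h. Reporter mRNA levels, measured by RT-PCR and capillary electrophoresis fluorescence, are analysed bidirectionally relative to the DMSO baseline.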

[18] = target: Hepatocyte nuclear factor 3-beta (Homo sapiens) (UniProt Q9Y261); assay: ATG_FoxA2_CIS: Attagene CIS-FACTORIAL HepG2 Assay for human Forkhead box A2 (FOXA2) (AID 2282942); details: HepG2 cis-reporter transcription factor activity, 24 h; actives raise or lower the signal
Summary of the method: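 Readout: fluorescent reporter transcripts resolved by capillary electrophoresis after RT-PCR. Transiently transfected HepG2, 24 h compound exposure, endogenous TF activity at cis promoter elements. Gain or loss of signal fitted relative to DMSO.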

[19] = ATG_FoxO_CIS: Attagene CIS-FACTORIAL HepG2 Assay for human Forkhead box O (FoxO) (AID 2282943); details: HepG2 Attagene cis-reporter, FoxO element, mRNA; actives raise or lower the signal
Summary of the method: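 HepG2 cells transiently transfected with cis-element-driven reporter units report endogenous FoxO activity. After 24 h chemical exposure, reporter mRNA quantified by RT-PCR, fluorescent labeling, HpaI digestion and capillary electrophoresis; bidirectional fit versus DMSO.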

[20] = ATG_GATA_CIS: Attagene CIS-FACTORIAL HepG2 Assay for human GATA Binding Protein (AID 2282944); details: HepG2 GATA cis-element reporter, Attagene multiplex mRNA; actives raise or lower the signal
Summary of the method: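 Measures endogenous transcription factor-driven reporter mRNA in HepG2 cells transiently carrying cis-regulated constructs. 24 h dosing; RNA via oligo(dT) reverse transcription, PCR, HpaI digestion, capillary electrophoresis; fitted relative to DMSO.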

Measured: AC50

Sequence of Aryl hydrocarbon receptor (Homo sapiens) (P35869 whole entry, looked up): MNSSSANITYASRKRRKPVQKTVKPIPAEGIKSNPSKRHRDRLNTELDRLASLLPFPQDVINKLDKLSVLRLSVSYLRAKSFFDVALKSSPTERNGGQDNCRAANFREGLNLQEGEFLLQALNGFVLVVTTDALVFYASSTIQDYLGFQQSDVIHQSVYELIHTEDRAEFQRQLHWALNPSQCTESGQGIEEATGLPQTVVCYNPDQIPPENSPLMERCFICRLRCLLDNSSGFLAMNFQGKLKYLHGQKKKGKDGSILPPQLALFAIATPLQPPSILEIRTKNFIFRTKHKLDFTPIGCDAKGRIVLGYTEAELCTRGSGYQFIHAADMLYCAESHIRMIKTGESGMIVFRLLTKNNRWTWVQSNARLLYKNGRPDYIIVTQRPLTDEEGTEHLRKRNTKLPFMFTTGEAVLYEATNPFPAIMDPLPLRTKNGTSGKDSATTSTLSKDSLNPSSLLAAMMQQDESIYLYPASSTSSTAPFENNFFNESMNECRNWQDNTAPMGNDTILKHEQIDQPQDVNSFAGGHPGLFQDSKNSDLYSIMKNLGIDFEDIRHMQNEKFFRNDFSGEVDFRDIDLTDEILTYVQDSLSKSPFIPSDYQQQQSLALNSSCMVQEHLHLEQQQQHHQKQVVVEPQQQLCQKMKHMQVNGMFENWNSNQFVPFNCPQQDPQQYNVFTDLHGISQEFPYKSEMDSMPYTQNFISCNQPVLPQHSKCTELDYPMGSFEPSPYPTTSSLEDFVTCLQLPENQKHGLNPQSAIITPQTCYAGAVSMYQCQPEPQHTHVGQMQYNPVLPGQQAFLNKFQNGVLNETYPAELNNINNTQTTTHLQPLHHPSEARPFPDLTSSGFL
Sequence of Hepatocyte nuclear factor 3-beta (Homo sapiens) (Q9Y261 whole entry, looked up): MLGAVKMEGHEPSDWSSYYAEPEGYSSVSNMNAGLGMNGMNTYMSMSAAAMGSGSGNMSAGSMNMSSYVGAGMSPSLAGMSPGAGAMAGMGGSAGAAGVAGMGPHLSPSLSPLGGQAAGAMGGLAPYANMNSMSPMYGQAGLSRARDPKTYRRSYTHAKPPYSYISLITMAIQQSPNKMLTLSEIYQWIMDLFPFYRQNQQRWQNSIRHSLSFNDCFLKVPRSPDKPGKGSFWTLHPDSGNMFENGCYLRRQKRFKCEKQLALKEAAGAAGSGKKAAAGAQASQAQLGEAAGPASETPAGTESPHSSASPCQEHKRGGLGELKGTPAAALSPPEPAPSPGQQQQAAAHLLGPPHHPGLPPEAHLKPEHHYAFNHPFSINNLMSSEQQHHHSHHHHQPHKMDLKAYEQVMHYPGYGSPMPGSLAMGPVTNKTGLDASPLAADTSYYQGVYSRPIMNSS
Sequence of Retinoic acid receptor alpha (Homo sapiens) (P10276 whole entry, looked up): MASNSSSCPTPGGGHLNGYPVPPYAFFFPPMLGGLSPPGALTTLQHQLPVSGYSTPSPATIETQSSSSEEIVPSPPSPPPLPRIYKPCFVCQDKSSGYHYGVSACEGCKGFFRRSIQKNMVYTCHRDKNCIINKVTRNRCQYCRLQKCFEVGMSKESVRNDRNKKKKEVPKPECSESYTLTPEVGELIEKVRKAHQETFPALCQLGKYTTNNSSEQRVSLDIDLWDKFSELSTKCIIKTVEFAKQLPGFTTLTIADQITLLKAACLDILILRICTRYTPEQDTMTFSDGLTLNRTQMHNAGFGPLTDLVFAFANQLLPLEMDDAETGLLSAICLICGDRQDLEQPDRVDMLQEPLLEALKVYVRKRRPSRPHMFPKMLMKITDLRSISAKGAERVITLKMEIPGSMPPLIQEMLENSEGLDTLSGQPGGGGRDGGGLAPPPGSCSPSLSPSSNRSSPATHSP
Sequence of CCAAT/enhancer-binding protein beta (Homo sapiens) (P17676 whole entry, looked up): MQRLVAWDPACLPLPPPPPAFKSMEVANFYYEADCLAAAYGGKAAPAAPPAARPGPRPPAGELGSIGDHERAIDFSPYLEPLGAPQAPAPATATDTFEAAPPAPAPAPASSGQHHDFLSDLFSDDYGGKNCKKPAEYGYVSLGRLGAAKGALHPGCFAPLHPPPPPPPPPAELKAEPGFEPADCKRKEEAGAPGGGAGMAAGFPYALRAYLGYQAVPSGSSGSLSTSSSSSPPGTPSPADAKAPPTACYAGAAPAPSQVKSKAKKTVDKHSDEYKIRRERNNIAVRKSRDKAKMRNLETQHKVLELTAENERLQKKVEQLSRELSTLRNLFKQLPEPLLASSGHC
Sequence of Transcription factor E2F1 (Homo sapiens) (Q01094 whole entry, looked up): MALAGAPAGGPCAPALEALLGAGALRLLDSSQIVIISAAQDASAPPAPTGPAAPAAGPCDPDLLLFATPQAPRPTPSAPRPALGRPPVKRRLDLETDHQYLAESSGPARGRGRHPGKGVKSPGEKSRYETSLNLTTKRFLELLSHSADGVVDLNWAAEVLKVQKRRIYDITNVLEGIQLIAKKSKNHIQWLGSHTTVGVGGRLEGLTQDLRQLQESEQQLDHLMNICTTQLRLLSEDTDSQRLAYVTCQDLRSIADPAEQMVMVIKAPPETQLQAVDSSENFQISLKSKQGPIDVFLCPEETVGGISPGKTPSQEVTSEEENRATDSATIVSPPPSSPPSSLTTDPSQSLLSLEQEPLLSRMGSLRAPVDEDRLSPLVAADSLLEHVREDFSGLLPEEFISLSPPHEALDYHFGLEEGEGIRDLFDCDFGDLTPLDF

COP(N)(=O)SC (stereo not drawn)
inactive: [1] | [2] | [3] | [4] | [5] | [6] | [7] | [8] | [9] | [10] | [11] | [12] | [13] | [14] | [15] | [16] | [17] | [18] | [19] | [20]

COc1nc(C)nc(NC(=O)NS(=O)(=O)c2ccccc2CCC(F)(F)F)n1
inactive: [1] | [2] | [3] | [4] | [5] | [6] | [7] | [8] | [9] | [10] | [11] | [12] | [13] | [14] | [15] | [16] | [17] | [18] | [19] | [20]

Cc1ccc(-c2c(Cl)nc(C#N)n2S(=O)(=O)N(C)C)cc1
active: [2] 7.83 µM | [3] 7.57 µM | [7] 9.12 µM | [9] 10.3 µM | [10] 11.9 µM
inactive: [1] | [4] | [5] | [6] | [8] | [11] | [12] | [13] | [14] | [15] | [16] | [17] | [18] | [19] | [20]

C=CCC1=C(C)[C@@H](OC(=O)[C@@H]2[C@@H](C=C(C)C)C2(C)C)CC1=O
active: [2] 7.32 µM | [10] 2.87 µM
inactive: [1] | [3] | [4] | [5] | [6] | [7] | [8] | [9] | [11] | [12] | [13] | [14] | [15] | [16] | [17] | [18] | [19] | [20]

COc1nc(NC(C)C)nc(NC(C)C)n1
inactive: [1] | [2] | [3] | [4] | [5] | [6] | [7] | [8] | [9] | [10] | [11] | [12] | [13] | [14] | [15] | [16] | [17] | [18] | [19] | [20]

COC(=O)C(C)Oc1ccc(Oc2ccc(Cl)cc2Cl)cc1 (stereo not drawn)
inactive: [1] | [2] | [3] | [4] | [5] | [6] | [7] | [8] | [9] | [10] | [11] | [12] | [13] | [14] | [15] | [17] | [18] | [19] | [20]

C=CC1(C)OC(=O)N(c2cc(Cl)cc(Cl)c2)C1=O (stereo not drawn)
inactive: [1] | [2] | [3] | [4] | [5] | [6] | [7] | [8] | [9] | [11] | [12] | [13] | [14] | [15] | [16] | [17] | [18] | [19] | [20]

CC(Oc1ccc(Cl)cc1Cl)C(=O)O (stereo not drawn)
inactive: [1] | [2] | [3] | [4] | [5] | [6] | [7] | [8] | [9] | [10] | [11] | [12] | [13] | [14] | [15] | [16] | [17] | [18] | [19] | [20]

O=C(O)COc1nc(Cl)c(Cl)cc1Cl
inactive: [1] | [2] | [3] | [4] | [5] | [6] | [7] | [8] | [9] | [10] | [11] | [12] | [13] | [14] | [15] | [16] | [17] | [18] | [19] | [20]
